Assay outcomes (PubChem BioAssay)
The list is not random: actives were taken first. Their share in the collection is about 1.1%.
FXIIa inh mix: human factor XIIa inhibitors, primary screen, biochemical, pooled compound mixtures, fluorogenic substrate. Coagulation factor XII (Homo sapiens), P00748. purified FXIIa. inhibition, % at 5 µM. actives 0.2% (n = 62,000);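 further: 0% = enzyme without compound and 100% = no enzyme blank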
BAP1 inh: inhibitors of BAP1 deubiquitinase, primary screen, biochemical, Ub-AMC fluorescence, kinetic; actives 0.48% (n = 72,000); Ubiquitin carboxyl-terminal hydrolase BAP1 (Homo sapiens), Q92560; calls only at 20 µM; AID 436, 2006; recombinant BAP1, Ub-AMC hydrolysis fluorescence kinetic; stronger effect = lower value;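 active means activity remaining at or below 50% of control, provided the compound also passes the data quality filters; inactive means the rest, including low values that fail the filters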;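 further: 100% = DMSO wells rate and 0% = substrate alone blank rate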
CatG inh: human cathepsin G inhibitors, primary screen, biochemical, pooled compound mixtures, AMC fluorescence; P08311; purified enzyme, AMC-tetrapeptide fluorescence; inhibition, % at 5 µM (by protocol); actives 0.2% (n = 62,000); AID 581, 2007;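 active means inhibition above 20% in each of the two mixture wells holding the compound; inactive means inhibition of 20% or less in either well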;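 further: 0% = enzyme control without mixture and 100% = blank lacking enzyme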
FXIa mix inh: FXIa protease inhibitors in compound pools, primary screen, biochemical, 10-compound mixtures. inhibition, % at 5 µM. purified FXIa, fluorogenic substrate, pooled mixtures. actives 0.19% (n = 62,000). Coagulation factor XI (Homo sapiens), P03951;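 further: each value is inhibition by a whole ten-compound pool holding the compound; 0% = enzyme with no mixture and 100% = wells lacking enzyme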
C1s block: complement C1s protease inhibitors, primary screen, biochemical, 10-compound mixtures; purified C1s, fluorogenic AMC substrate, pooled mixtures; mean inhibition % of two 10-compound mixtures (stronger effect = higher value), % at 5 µM (by protocol); actives 0.16% (n = 62,000); AID 538, 2006;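 active means inhibition above 20% in each of the two 10-compound mixture wells holding the compound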;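 further: 0% = enzyme wells lacking compound mixture and 100% = no-enzyme blank wells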
E coli RNAP: E. coli RNAP inhibitors, biochemical. actives 0.2% (n = 62,000). AID 559, 2006. inhibition, %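 (tested at 10 µM)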. E. coli RNA polymerase, fluorescence transcription assay; in the data active means inhibition above about 20%;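 further: 0% = enzyme without compound and 100% = no enzyme blank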
Target sequence (P0A8V2 whole entry, looked up): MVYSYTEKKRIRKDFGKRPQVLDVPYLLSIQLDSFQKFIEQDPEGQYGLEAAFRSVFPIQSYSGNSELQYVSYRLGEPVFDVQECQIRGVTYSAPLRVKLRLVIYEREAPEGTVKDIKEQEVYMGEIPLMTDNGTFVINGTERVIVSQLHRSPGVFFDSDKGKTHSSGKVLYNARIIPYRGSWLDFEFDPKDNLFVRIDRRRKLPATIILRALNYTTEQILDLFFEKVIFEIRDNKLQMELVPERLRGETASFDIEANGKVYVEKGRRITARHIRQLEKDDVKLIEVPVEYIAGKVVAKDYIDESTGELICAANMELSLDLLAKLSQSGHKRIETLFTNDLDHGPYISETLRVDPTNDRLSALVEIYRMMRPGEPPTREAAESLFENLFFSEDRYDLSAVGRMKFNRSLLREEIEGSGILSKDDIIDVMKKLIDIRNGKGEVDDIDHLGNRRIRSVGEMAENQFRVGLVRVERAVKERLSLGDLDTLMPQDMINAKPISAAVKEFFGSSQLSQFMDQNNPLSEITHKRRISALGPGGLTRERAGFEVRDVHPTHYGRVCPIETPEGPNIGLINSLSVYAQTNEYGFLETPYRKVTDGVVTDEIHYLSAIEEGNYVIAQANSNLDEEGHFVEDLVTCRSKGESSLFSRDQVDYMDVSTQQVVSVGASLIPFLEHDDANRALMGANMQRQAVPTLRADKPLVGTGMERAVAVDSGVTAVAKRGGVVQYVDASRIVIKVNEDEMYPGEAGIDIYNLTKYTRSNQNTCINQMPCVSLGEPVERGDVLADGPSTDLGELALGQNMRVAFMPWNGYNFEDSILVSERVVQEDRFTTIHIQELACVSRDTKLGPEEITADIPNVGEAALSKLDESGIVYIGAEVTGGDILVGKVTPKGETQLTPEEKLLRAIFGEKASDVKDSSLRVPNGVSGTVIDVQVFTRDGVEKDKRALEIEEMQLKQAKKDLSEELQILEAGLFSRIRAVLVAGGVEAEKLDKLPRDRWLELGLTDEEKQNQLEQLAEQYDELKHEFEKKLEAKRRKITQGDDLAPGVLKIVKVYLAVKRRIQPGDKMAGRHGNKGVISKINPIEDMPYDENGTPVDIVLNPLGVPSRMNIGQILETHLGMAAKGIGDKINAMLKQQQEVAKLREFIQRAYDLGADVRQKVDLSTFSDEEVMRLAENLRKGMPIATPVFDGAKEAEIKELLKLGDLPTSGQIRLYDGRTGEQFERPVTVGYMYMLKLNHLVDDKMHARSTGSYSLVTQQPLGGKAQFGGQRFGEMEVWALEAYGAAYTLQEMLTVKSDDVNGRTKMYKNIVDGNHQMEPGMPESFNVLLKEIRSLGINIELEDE
* hit, by the source's call; i = inactive; x = no result shown; + = active, no number. Unless noted, no stated cut-off is given here; in the data, active means inhibition above about 20% (passing the limit was not always enough); inactive means the rest.

SMILES | FXIIa inh mix | BAP1 inh | CatG inh | FXIa mix inh | C1s block | E coli RNAP
CCc1cc2c(SCC(=O)c3cccs3)ncnc2s1 | -16 | i | 15 | 4 | 15 | 24*
O=c1[nH]c(CN2CCc3ccccc3C2)nc2ccccc12 | 4 | i | 48* | 10 | 9 | 5
CC1(C)Oc2ccc3ccc(=O)oc3c2/C(=C/Nc2ccccn2)C1=O | 8 | i | 2 | 4 | 2 | 6
CCc1cc2c(SCC(=O)O)ncnc2s1 | 4 | i | 6 | 11 | 7 | -1
CC(C)(C)OC(=O)N[C@@H](Cc1ccccc1)c1nnc(S(=O)(=O)Cc2ccccc2)o1 | -3 | i | 83* | 8 | 5 | x
O=C(Cn1nnc(-c2ccccc2NC(=O)C2CC2)n1)NC1CCCCC1 | 7 | i | 12 | 6 | 5 | 8
CC(NC(=O)c1ccccc1NC(=O)c1ccco1)c1ccccc1 (stereo not given) | 7 | i | 8 | 24* | 6 | 5
Cc1cc(C)n2cc(CSc3nc4cc([N+](=O)[O-])ccc4s3)nc2n1 | x | i | x | x | x | x
O=C(CSc1nc2c(c(=O)n1-c1ccc(Cl)cc1)SCC2)N1CCOCC1 | 12 | i | -1 | 7 | 0 | 6
CC(=O)c1ccc(-n2nncc2C(C)(C)C)cc1 | 34* | x | -1 | 1 | -2 | 0
O=C(CCCn1c(=S)[nH]c2cc3c(cc2c1=O)OCO3)N1CCN(c2ccccc2)CC1 | -20 | i | -3 | 16 | -3 | -6
Cc1ccc2c(c1)C(C)(c1ccccc1)CC(C)(C)N2C(=O)CN1C(=O)C2CCCCC2C1=O (stereo not given) | x | i | x | x | x | x
CC(=O)Nc1ccc(S(=O)(=O)n2nc(C)c(Sc3ccc(Cl)cc3)c2C)cc1 | x | i | x | x | x | x
Cc1cc(=O)c2n(Cc3ccccc3Cl)nc[n+]2[nH]1 | 4 | i | 3 | 5 | 5 | 57*
CCC(C)[C@@H](NC(=O)OC(C)(C)C)c1nnc(S(=O)(=O)Cc2cccc(C)c2)o1 (stereo not given in full) | 12 | i | 10 | 21* | 15 | 7
COc1cccc(Oc2ccc(N)cn2)c1 | 23* | i | 0 | -9 | -11 | 6
Cc1cc(=O)oc(C)c1C(=O)NCCCN1CCN(c2ccccc2F)CC1 | 7 | i | 10 | 37* | 9 | 1
Cc1ccc(Cn2c3ccccc3c3cn[nH]c(=O)c32)cc1 | 0 | i | 0 | 7 | -10 | 74*
CCCn1c(NCc2ccc(C)o2)nc2ccccc21 | 10 | i | -1 | 26* | 1 | 0
CC(=O)Nc1sc2c(c1C#N)CCCCC2 | 1 | i | -10 | -27 | -75 | 22*
Cn1ccnc1SCC(=O)Nc1ccc(OC(F)(F)F)cc1 | x | i | x | x | x | x
C=CCn1c(SCCCC)nc(O)cc1=O | 1 | i | -2 | 5 | -6 | -5
COC(=O)Cc1c(C)c2c(OCc3nn[nH]n3)cc(C)cc2oc1=O | 24* | i | 4 | -4 | -51 | 6
Cn1c(=O)c2cc(NC(=O)c3ccccc3Cl)c(=O)oc2n(C)c1=O | 1 | x | 20* | 33* | 14 | 7
CCCCCCCCCCCCCCCCCCOC[C@H](COP(=O)([O-])OCC[N+](C)(C)C)OC | x | i | x | x | x | x
SMILES | FXIIa inh mix | BAP1 inh | CatG inh | FXIa mix inh | C1s block | E coli RNAP
COc1ccc2c(c1)CCc1c(C(=O)Nc3ccc(OC)c(OC)c3)noc1-2 | -4 | i | 37* | 7 | 19 | 4
O=C(NCc1cccs1)c1cc(-c2cccs2)on1 | -9 | i | 34* | 10 | 12 | 4
O=C(c1cc2ccccc2o1)c1cccs1 | 3 | i | 11 | 7 | 17 | x
O=C1CN(CC(=O)N2CCOCC2)c2ccccc2O1 | 22* | i | -3 | 9 | -2 | -11
COc1ccc(C(=O)Nc2ccc(NC(=O)c3cccc(C)c3)cc2)cc1[N+](=O)[O-] | x | i | x | x | x | x
O=C1NCCCc2nc(Oc3ccccc3)sc21 | -14 | i | 10 | 5 | 11 | 8
CC(C)N(CCC(=O)c1ccc2ccccc2c1)Cc1ccccc1 | x | + | x | x | x | x
